# The list is not random: actives were taken first. Their share in the collection is about 2.1%.
# Abeta rescue: compounds reversing amyloid beta toxicity in yeast. yeast expressing A-beta42, growth rescue, OD600, 48 h; response scale: 0% DMSO, 100% iron-clioquinol control. AID 1347071. Potency, µM (highest dose often 46.1 µM), most hits filed as activators. 0.063% of 410,000 active; further: nearly all actives have a fitted effect of over 55% in size
#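 Growth rescue measured by 600 nm absorbance after 48 h yeast culture at 30 C with compound. Values normalized between DMSO and an equimolar ferric chloride plus clioquinol control.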
# FUS suppressor: FUS proteinopathy suppression in yeast. S. cerevisiae FUS-expressing, growth rescue, OD600, 24 h. Potency, µM (highest dose often 76.6 µM), actives largely listed as activators. 0.24% of 390,000 active. AID 1347120;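 further: plate controls were DMSO vehicle for no effect and reference control for full effect; nearly all actives have a fitted effect of over 55% in size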
#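 Compound concentration series was pinned onto galactose-induced FUS-expressing yeast seeded at OD 0.005. Plates sat 24hr at 30C; absorbance at 600 nm gave growth. DMSO served as background control.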
# TDP-43 yeast inh: TDP-43 toxicity inhibition in yeast; TDP-43 expressing yeast growth rescue, BacTiter-Glo, 24 h; Potency, µM (titrated, usually from 46.1 µM), inactives show at the top dose growth rescue (activation), most hits filed as activators; 1.8% of 410,000 active; AID 652104; further: % of control where 0% means no effect; nearly all actives have a fitted effect of over 50% in size
#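 In this qHTS, compounds that restore growth of yeast expressing TDP-43 appear as activators. Cells (OD600=0.02, galactose medium, raffinose-pregrown) are incubated with compound 24 hr at 30 deg C and growth is quantified by BacTiter-Glo.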
# aSyn rescue: inhibitors of alpha-synuclein toxicity in yeast | AID 652106 | Potency, µM (series often up to 46.1 µM), without a hit: at the top dose growth rescue (activation), most hits filed as activators | 0.14% of 370,000 active | Yeast expressing alpha-synuclein, growth rescue, BacTiter-Glo, 24 h; further: % of control where 0% means no effect; nearly all actives have a fitted effect of over 65% in size
#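 Galactose-induced alpha-syn yeast (OD600=0.02, raffinose-pregrown) + pinned cpd, 24 hr, 30 deg C; growth by BacTiter-Glo luminescence. Growth restoration scores as activation.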
# * marks the source's active call; other numbers are inactive results; i = inactive; ? = inconclusive; nt = no result given. The call rests on the fitted dose curve; in most records, active means well fitted curve in the direction sought with a large enough effect; inconclusive means small, poorly fitted or top-dose-only effect, or another doubt; inactive means no such curve, though single readings can be large; an effect the other way counts as inactive or inconclusive. Potency means the concentration at half of the fitted maximal effect.
SMILES,Abeta rescue,FUS suppressor,TDP-43 yeast inh,aSyn rescue
C[C@@H]1CC[C@H]2[C@@H](C)C(=O)O[C@@H]3O[C@@]4(C)CC[C@@H]1[C@]32OO4,i,i,4.47µM*,0.0%
C[C@@H]1CN([C@@H](C)CO)C(=O)CCCn2nncc2CO[C@H]1CN(C)C(=O)Nc1ccc(N2CCCCC2)cc1,i,i,11.7%,?
CCOc1ccc(-c2nc(CSCC(=O)NCCc3ccc(OCC)c(OCC)c3)c(C)o2)cc1,i,i,?,nt
C[C@H]1COC(=O)[C@@H](Cc2ccc(F)cc2)CC/C=C/C[C@H](CC(=O)N(CCO)Cc2ccccc2)C(=O)N1,i,i,17.5%,?
COc1ccc(-c2coc3c(C(=O)Nc4cc(OC)c(OC)c(OC)c4)cccc23)c(C)c1,i,i,?,-5.4%
COc1cccc(NP(=O)(Oc2ccc(Cl)cc2)Oc2ccc(Cl)cc2)c1,i,nt,0.0%,12.5%
CN(N=O)c1ccc(O)c(O)c1,nt,nt,nt,1.9%
C[C@]12CC[C@H](O)CC1=CC[C@@H]1[C@@H]2CC[C@]2(C)C(=O)CC[C@@H]12,i,i,15.8µM*,?
CC(=O)OCC1=C(C(=O)O)N2C(=O)[C@@H](NC(=O)CCC[C@@H](N)C(=O)O)[C@H]2SC1,nt,nt,nt,-6.7%
COc1ccc(CC2NCC(O)C2OC(C)=O)cc1 (configuration not stated),i,i,12.6µM*,?
C[C@@H]1CCC2[C@@H](C)C(=O)O[C@@H]3OC4(C)CCC1[C@@]23OO4 (some centres not stated),i,i,7.94µM*,-0.3%
O=c1[nH]c(=O)n(Cc2ccc(F)cc2)c(O)c1C=Nc1ccc(Cl)cc1,i,i,-20.2%,-1.1%
O=[N+]([O-])c1cccc(NP(=O)(Oc2ccccc2)Oc2ccccc2)c1,i,i,22.4µM*,?
c1ccc(-c2ccc(C(c3ccccc3)n3ccnc3)cc2)cc1 (configuration not stated),i,i,6.31µM*,?
Nc1cccc(N=Cc2c(O)n(Cc3ccc(F)cc3)c(=O)[nH]c2=O)c1,i,11.2µM*,7.5%,-1.3%

# Compound activity (PubChem BioAssay)
